# Bioassay records as filed in PubChem.
# ATXN viability – cell viability loss in ATXN counter-screen. Potency, µM (doses to about 56.7 µM), hits mostly cytotoxic. S2 cells (HEK-293 line with an ATXN2-luciferase reporter) viability, CellTiter-Fluor protease fluorescence, 24 h. 400,000 compounds, 0.49% hits; further: nearly all actives have a fitted effect of over 40% in size
# TDP1 cell noCPT – qHTS for Inhibitors of human tyrosyl-DNA phosphodiesterase 1 (TDP1): qHTS in cells in absence of CPT; DT40 Tdp1-/- hTDP1 cells, no CPT, ATP luminescence, 48 h; AID 686978, 2013; 420,000 compounds, 15% hits; Potency, µM (doses to about 46.2 µM), inactives show at the top dose activity change, negative = growth inhibition, actives largely listed as inhibitors; further: on the % scale 0 is the no-effect control and ±100 the full control effect; nearly all actives have a fitted effect of over 55% in size
#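 Growth of hTDP1-complemented DT40 Tdp1-knockout cells is measured by ATP luminescence after at least 48 hr compound exposure at 37 °C, with DMSO substituting for the 20 nM CPT used in the parallel screen.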
# ATXN2 expr inh – ATXN2 expression inhibition; HEK-293 ATXN2-luciferase reporter, luminescence, 24 h; Potency, µM (doses to about 57 µM), inactives show at the highest dose activity change, negative = inhibition, actives largely listed as inhibitors; 360,000 compounds, 0.72% hits; further: on the % scale 0 is the no-effect control and ±100 the full control effect; nearly all actives have a fitted effect of over 55% in size
#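 ATXN2-luciferase reporter cells (luciferase flanked by upstream and downstream ATXN2 gene portions) were treated 24 h at 37 °C with compounds at up to 57 uM. SteadyGlo luminescence gave expression; GF-AFC fluorescence gave viability.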
# HepG2 viability – kills HepG2 cells in TGF-b inhibitor counter-screen; HepG2 CAGA-GFP viability, ATP luminescence, 18 h; Potency, µM (doses to about 46.1 µM), without a hit: at the top dose activity change, negative = cytotoxicity, actives largely listed as cytotoxic; 410,000 compounds, 0.76% hits
#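 HepG2 CAGA-GFP cells (1000/well, DMEM with 1% FBS) received compound, then TGF-beta at 500 pg/mL final, and were incubated 18 hours at 37 degrees C. Viability was read by CellTiter-Glo luminescence. Media-only wells were set as complete cell-killing and DMSO as no toxicity.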
# TGFb SMAD3 inh – TGF-b pathway inhibition; Potency, µM (doses to about 46.1 µM), for inactives: at the top dose activity, negative = inhibition, most hits filed as inhibitors; 410,000 compounds, 1.2% hits; AID 588855; HepG2 CAGA-GFP TGF-b/SMAD3 reporter, GFP fluorescence, 18 h; TGF-beta stimulated, 500 pg/mL final; further: on the % scale 0 is the no-effect control and ±100 the full control effect; nearly all actives have a fitted effect of over 65% in size
#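 Smad-responsive CAGA-GFP expression was quantified in HEPG2 cells exposed to compounds and 500 pg/mL final TGF-beta for 18 h at 37 degrees C; unstimulated wells defined full inhibition.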
# TDP1 cell CPT – DT40-hTDP1 cell growth loss with CPT; chicken DT40 Tdp1-/-;hTDP1 cells + 20 nM CPT, ATP luminescence, 48 h; Potency, µM (top dose mostly 46.2 µM), without a hit: top-dose activity change, negative = growth inhibition, actives largely listed as inhibitors; 420,000 compounds, 12% hits; AID 686979; further: on the % scale 0 is the no-effect control and ±100 the full control effect; nearly all actives have a fitted effect of over 55% in size
#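 Chicken DT40 Tdp1-/- cells complemented with human TDP1, 400 cells/well, exposed to compounds plus 20 nM camptothecin for at least 48 h at 37 C; viability read as ATP content by CellTiter-Glo luminescence.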
# * = called active by the depositor; i = inactive; u = inconclusive; x = no result given; ! = not active in a repeat; [ ] = remark or other dose. Most compounds without a hit are left out; they make up all but 17% or so of the library. The call rests on the fitted dose curve; in most records, active means well fitted curve in the direction sought with a large enough effect; inconclusive means small, poorly fitted or top-dose-only effect, or another doubt; inactive means no such curve, though single readings can be large; an effect the other way counts as inactive or inconclusive. Potency means the concentration at half of the fitted maximal effect.
SMILES,ATXN viability,TDP1 cell noCPT,ATXN2 expr inh,HepG2 viability,TGFb SMAD3 inh,TDP1 cell CPT
Cc1ccc(C(=O)N[C@@H](C)CN2C3=NC[C@H](Cc4ccccc4)N3C[C@H]2Cc2ccc(O)cc2)cc1Br,x,16.4µM*,25.1µM*,11.2µM*,12.6µM*,14.6µM*
CCOC(=O)COc1ccc2c(c1)c(C(C)=O)c(C)n2Cc1ccccc1,i,-13.2%,-13.8%,2.3%,-3.3%,-0.8%
CCc1c(C(=O)C(N)=O)c2c(OCC(=O)O)cccc2n1Cc1ccccc1,x,x,-2.1%,x,x,x
COC(=O)c1ccccc1C(=O)OC,i,-5.4%,x,x,x,0.5%
Oc1cccc2cccnc12,12.6µM*!,2.59µM*,11.2µM*!,5.62µM*,3.55µM*,3.26µM*
COC(=O)C1=C(c2ccc(OC(F)(F)F)cc2)C[C@@H]2CC[C@H]1N2C(=O)NCCOc1ccccc1,u,18.4µM*,-23.5%,-24.1%,u,23.1µM*
CO[C@H](C(=O)[C@@H](O)[C@@H](C)O)C1Cc2cc3cc(O[C@H]4C[C@@H](O[C@H]5C[C@@H](O)[C@H](O)[C@@H](C)O5)[C@@H](O)[C@@H](C)O4)c(C)c(O)c3c(O)c2C(=O)[C@H]1O[C@H]1C[C@@H](O[C@H]2C[C@@H](O[C@H]3C[C@](C)(O)[C@H](O)[C@@H](C)O3)[C@H](O)[C@@H](C)O2)[C@H](O)[C@@H](C)O1 (some centres not stated),u,0.0841µM*,x,x,x,0.075µM*
CN(C)c1ccc(C=C2C(=O)NC(=S)NC2=O)cc1,x,16.4µM*,u,-23.9%,-6.2%,8.2µM*
O=c1cc(-c2ccc(O)c(O)c2)oc2c(C3O[C@H](CO)[C@@H](O)[C@H](O)[C@H]3O)c(O)cc(O)c12 (some centres not stated),u,-4.6%,6.4%,-3.7%,-19.9%,-0.5%
NC(=O)Oc1ccc(Cc2ccccc2)cc1,x,u,x,x,x,-25.1%
COc1ccccc1N1CCN(Cc2cc(C)c(C)cc2O)CC1,i,20.6µM*,-13.7%,-29.2%,29.4%,23.1µM*
CC(c1nc2ccccc2c(=O)[nH]1)N(C)CCOc1ccc(Cl)cc1 (configuration not stated),i,18.4µM*,x,-0.2%,-12.6%,20.6µM*
C[C@H]1CC[C@@H]2[C@@H](C)[C@H]3[C@H](C[C@H]4[C@@H]5CC=C6C[C@@H](O[C@@H]7O[C@H](CO)[C@H](O)[C@H](O[C@@H]8O[C@H](CO)[C@@H](O)[C@H](O)[C@H]8O)[C@H]7O[C@@H]7O[C@@H](C)[C@H](O)[C@@H](O)[C@H]7O)CC[C@]6(C)[C@H]5CC[C@]34C)N2C1,x,u,u,12.6µM*,u,14.6µM*
CCOc1ccc(C=C2C(=O)NC(=S)NC2=O)cc1OCC,i,-4.0%,-8.1%,-13.7%,15.6%,1.2%
CC(C)OC(=O)c1c(N)n(Cc2ccco2)c2nc3ccccc3nc12,i,u,-7.4%,9.3%,21.3%,u
O=C1C=C2C=C[C@H]3C[C@]2(O1)[C@@H]1CCCCN13,i,u,5.1%,-3.9%,-7.8%,-23.6%
c1ccc(OCc2ccc(CCCN3CCOCC3)cc2)cc1,i,21.1µM*,6.5%,-15.5%,-22.8%,u
Cc1ccc(CCNC(=O)c2cc3cc(S(=O)(=O)N4CCCCC4)ccc3n2C)cc1,x,2.91µM*,x,-3.5%,-0.3%,7.31µM*
COc1ccc(-c2oc3cc(OC)ccc3c(=O)c2O)cc1,x,11.9µM*,x,x,x,11.9µM*
CCCNC(=O)N1[C@H]2CC[C@@H]1C(C(=O)OC)=C(c1cc3ccccc3s1)C2,u,x,-13.7%,-10.8%,-16.8%,11.6µM*
CNC(C)C#Cc1ccc2oc3cc(C)c(C)cc3c(=O)c2c1 (configuration not stated),u,14.6µM*,-25.1%,-25.3%,u,u
O=C(O)C1C2CC3CC(C2)CC1(n1ncc(N2CCC4(CC2)OCCO4)c(Cl)c1=O)C3 (configuration not stated),i,-1.0%,4.5%,13.2%,2.2%,0.5%
COc1ccc(C(=O)N2C[C@H]3C[C@@H](C2)c2cccc(=O)n2C3)cc1OC,i,-0.2%,4.8%,4.0%,30.0%,20.1%
O=C1C=C2C=C[C@@H]3CC2(O1)[C@H]1CCCCN31,i,18.4µM*,1.5%,-19.7%,-15.8%,u
CCCCn1c(=O)c(C(=O)Nc2ccccc2S(N)(=O)=O)c(O)c2ccccc21,i,u,u,-52.6%,u,u
SMILES,ATXN viability,TDP1 cell noCPT,ATXN2 expr inh,HepG2 viability,TGFb SMAD3 inh,TDP1 cell CPT
O=S(=O)(c1ccc(Cl)cc1)N1CCC(n2cnc3cc(C(F)(F)F)ccc32)CC1,i,u,u,-16.9%,0.0%,u
C=CCN1C(=O)c2ccccc2Sc2ccc(C(=O)N3CCC4(CC3)OCCO4)cc21,i,u,-14.6%,0.3%,0.0%,u
Cc1ccc(C(O)(C(=O)OC(C)C)C(O)c2ccc(F)cc2)cc1 (configuration not stated),x,20.6µM*,x,x,x,u
C[C@H]1C(=O)O[C@@H]2CCN3CC=C(COC(=O)[C@@](C)(O)[C@@]1(C)O)[C@H]23,i,x,x,x,x,x
CCCNC1=C(C)C(=O)C2=C(C1=O)C(COC(N)=O)[C@]1(OC)C3NC3CN21 (some centres not stated),x,0.259µM*,u,-9.7%,-28.3%,u
CCCCNC(=O)c1c(N)n(CCCOC)c2nc3ccccc3nc12,x,u,-19.4%,-13.1%,-14.6%,u
CC(=O)c1ccc(OCC(=O)N2CCCC(N3CCN(c4ccccc4C)CC3)C2)cc1 (configuration not stated),i,u,-4.4%,-13.7%,-5.1%,u
CN1CCN(C(=O)O[C@H]2c3nccnc3C(=O)N2c2ccc(Cl)cn2)CC1,i,13.6%,11.0%,9.9%,0.0%,9.9%
NS(=O)(=O)c1ccc(CCNC(=O)c2ccc(Cl)c(S(=O)(=O)N3CCCCC3)c2)cc1,u,23.1µM*,-15.3%,-29.8%,u,u
